# Experimental data published in the supplement of paper PMC10849652.
# Targets with a hit are over-represented here; the source holds about 7,900 in all. About 0.6% of all pairs of compound and target were hits. Values without a mark were called inactive.
# How the values were obtained:
# Assay in all cases: log2 fold change, soluble protein after heating vs DMSO (PISA); higher = thermal stabilisation; K562 cells, 10 uM, 30 min; active = over 0.2 and 3.5 SD of the protein, either way, in both replicates (recomputed)
# IRAK-1-4 Inhibitor I = compound: C1COCCN1CCN2C3=CC=CC=C3N=C2NC(=O)C4=CC(=CC=C4)[N+](=O)[O-] [IRAK-1-4 Inhibitor I]
# Summary of the method: (§1)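 Soluble protein was defined as the supernatant after 21,000xg for 90 min. It came from K562 cells at 2×10^6 cells/mL given 10 μM compound for 30 min, heated in aliquots for 3 min across 48°C-58°C, pooled, and extracted in PBS with 0.5% NP-40 at 4°C, and was quantified by TMTpro 16plex LC-MS/MS with equalised channel sums. Thermal stability against control samples, from duplicates, is reported as log2 fold change.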
# ibrutinib = compound: C=CC(=O)N1CCC[C@@H](n2nc(-c3ccc(Oc4ccccc4)cc3)c3c(N)ncnc32)C1 [ibrutinib]
# Summary of the method: as §1
# [1] = compound: CC(=O)c1cnc2ccc(-c3cc(Cl)c(O)c(Cl)c3)nc2c1N[C@H]1CC[C@H](CN(C)C)CC1
# Summary of the method: as §1
# ralimetinib = compound: CC(C)(C)Cn1c(N)nc2ccc(-c3[nH]c(C(C)(C)C)nc3-c3ccc(F)cc3)nc21 [ralimetinib]
# Summary of the method: as §1
# [2] = compound: CC(C)(O)CC(=O)NCCn1ccc2ncnc(Nc3ccc(Oc4cccc(C(F)(F)F)c4)c(Cl)c3)c21
# Summary of the method: as §1
# [3] = compound: CC(C)C1=C2N=C(C=C(N2N=C1)NCC3=CC=CC=C3)NCCCCCCN
# Summary of the method: as §1
# [4] = compound: CC(C)C[C@@H](C=O)NC(=O)[C@H](CC(C)C)NC(=O)[C@H](CC(C)C)NC(=O)OCc1ccccc1
# Summary of the method: as §1
# pinometostat = compound: CC(C)N(C[C@H]1O[C@@H](n2cnc3c(N)ncnc32)[C@H](O)[C@@H]1O)[C@H]1C[C@@H](CCc2nc3cc(C(C)(C)C)ccc3[nH]2)C1 [pinometostat]
# Summary of the method: as §1
# [5] = compound: CC1=C(C(CC(=O)N1)C2=CC=C(C=C2)C(F)(F)F)C(=O)NC3=C(C=C4C(=C3)C=NN4)F
# Summary of the method: as §1
# [6] = compound: CC1=C(C2=C(C=C1)C(=O)C3=CC=CC=C3N2CCCN)C
# Summary of the method: as §1
# [7] = compound: CC1=C(C=C(C=C1)NC(=O)C2=CC(=CC=C2)C(C)(C)C#N)NC3=CC4=C(C=C3)N=CN(C4=O)C
# Summary of the method: as §1
# [8] = compound: CC1=C(C=C(C=C1)NC(=O)C2=CC(=CC=C2)N(C)C)NC(=O)C3=CC=C(C=C3)O
# Summary of the method: as §1
# [9] = compound: CC1=CC=C(C=C1)SC2=C3C=C(SC3=CN=C2)C(=O)N
# Summary of the method: as §1
# [10] = compound: CC1=NC(=CC=C1)C2=C(N=C(N2)C(C)(C)C)C3=CC4=NC=CN=C4C=C3
# Summary of the method: as §1
# Nexturastat A = compound: CCCCN(Cc1ccc(C(=O)NO)cc1)C(=O)Nc1ccccc1 [Nexturastat A]
# Summary of the method: as §1
# vemurafenib = compound: CCCS(=O)(=O)Nc1ccc(F)c(C(=O)c2c[nH]c3ncc(-c4ccc(Cl)cc4)cc23)c1F [vemurafenib]
# Summary of the method: as §1
# [11] = compound: CCCS(=O)(=O)Nc1ccc(F)c(C(=O)c2c[nH]c3ncc(Cl)cc23)c1F
# Summary of the method: as §1
# [12] = compound: CCCc1cc(C)[nH]c(=O)c1CNC(=O)c1cc(-c2ccnc(N3CCN(C)CC3)c2)cc2c1cnn2C(C)C
# Summary of the method: as §1
# givinostat = compound: CCN(CC)Cc1ccc2cc(COC(=O)Nc3ccc(C(=O)NO)cc3)ccc2c1 [givinostat]
# Summary of the method: as §1
# barasertib = compound: CCN(CCCOc1ccc2c(Nc3cc(CC(=O)Nc4cccc(F)c4)[nH]n3)ncnc2c1)CCOP(=O)(O)O [barasertib]
# Summary of the method: as §1
# Sequence of UniProt Q14978 (Q14978 whole entry, looked up): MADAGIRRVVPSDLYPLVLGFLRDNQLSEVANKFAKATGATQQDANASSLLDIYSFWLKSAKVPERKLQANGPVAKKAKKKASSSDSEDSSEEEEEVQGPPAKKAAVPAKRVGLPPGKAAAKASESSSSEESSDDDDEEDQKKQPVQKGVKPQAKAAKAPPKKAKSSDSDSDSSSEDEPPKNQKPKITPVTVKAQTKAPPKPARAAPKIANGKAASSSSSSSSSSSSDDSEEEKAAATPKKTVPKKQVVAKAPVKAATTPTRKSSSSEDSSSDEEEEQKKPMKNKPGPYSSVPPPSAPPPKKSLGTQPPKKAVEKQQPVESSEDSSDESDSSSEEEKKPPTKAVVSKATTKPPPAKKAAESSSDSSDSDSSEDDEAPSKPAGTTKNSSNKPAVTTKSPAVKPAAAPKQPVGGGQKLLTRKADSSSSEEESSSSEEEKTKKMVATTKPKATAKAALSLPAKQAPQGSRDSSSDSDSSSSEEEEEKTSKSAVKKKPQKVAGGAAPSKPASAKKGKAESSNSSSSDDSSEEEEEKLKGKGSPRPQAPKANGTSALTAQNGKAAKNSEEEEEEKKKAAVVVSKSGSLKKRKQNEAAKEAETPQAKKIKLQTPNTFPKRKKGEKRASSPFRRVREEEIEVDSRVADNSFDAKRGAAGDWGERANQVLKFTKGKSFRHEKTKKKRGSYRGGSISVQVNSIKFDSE
# Sequence of UniProt Q14149 (Q14149 whole entry, looked up): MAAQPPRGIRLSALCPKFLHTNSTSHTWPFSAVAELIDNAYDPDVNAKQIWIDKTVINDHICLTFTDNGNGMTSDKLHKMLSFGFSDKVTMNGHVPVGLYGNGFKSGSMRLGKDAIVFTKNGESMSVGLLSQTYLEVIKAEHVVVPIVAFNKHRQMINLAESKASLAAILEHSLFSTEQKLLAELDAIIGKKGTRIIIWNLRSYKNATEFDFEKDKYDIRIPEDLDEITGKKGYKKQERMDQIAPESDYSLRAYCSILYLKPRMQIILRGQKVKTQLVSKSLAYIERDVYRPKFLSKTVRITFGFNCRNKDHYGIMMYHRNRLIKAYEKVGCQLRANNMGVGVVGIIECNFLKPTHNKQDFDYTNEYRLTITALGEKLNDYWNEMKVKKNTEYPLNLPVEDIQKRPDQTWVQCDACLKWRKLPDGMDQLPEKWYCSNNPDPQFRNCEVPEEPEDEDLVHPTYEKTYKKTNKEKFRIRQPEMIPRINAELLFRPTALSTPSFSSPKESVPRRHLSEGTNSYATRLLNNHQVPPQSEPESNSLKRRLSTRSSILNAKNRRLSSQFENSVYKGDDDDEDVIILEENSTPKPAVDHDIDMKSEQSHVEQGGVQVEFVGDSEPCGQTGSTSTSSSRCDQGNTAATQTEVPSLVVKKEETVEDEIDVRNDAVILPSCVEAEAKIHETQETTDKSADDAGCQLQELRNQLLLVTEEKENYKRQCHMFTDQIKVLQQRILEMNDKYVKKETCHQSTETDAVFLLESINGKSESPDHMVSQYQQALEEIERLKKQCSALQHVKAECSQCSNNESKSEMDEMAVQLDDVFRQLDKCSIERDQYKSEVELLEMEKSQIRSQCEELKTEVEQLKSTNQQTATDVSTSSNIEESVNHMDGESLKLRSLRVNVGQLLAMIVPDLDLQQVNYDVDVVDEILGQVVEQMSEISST
# Sequence of UniProt P46087 (P46087 whole entry, looked up): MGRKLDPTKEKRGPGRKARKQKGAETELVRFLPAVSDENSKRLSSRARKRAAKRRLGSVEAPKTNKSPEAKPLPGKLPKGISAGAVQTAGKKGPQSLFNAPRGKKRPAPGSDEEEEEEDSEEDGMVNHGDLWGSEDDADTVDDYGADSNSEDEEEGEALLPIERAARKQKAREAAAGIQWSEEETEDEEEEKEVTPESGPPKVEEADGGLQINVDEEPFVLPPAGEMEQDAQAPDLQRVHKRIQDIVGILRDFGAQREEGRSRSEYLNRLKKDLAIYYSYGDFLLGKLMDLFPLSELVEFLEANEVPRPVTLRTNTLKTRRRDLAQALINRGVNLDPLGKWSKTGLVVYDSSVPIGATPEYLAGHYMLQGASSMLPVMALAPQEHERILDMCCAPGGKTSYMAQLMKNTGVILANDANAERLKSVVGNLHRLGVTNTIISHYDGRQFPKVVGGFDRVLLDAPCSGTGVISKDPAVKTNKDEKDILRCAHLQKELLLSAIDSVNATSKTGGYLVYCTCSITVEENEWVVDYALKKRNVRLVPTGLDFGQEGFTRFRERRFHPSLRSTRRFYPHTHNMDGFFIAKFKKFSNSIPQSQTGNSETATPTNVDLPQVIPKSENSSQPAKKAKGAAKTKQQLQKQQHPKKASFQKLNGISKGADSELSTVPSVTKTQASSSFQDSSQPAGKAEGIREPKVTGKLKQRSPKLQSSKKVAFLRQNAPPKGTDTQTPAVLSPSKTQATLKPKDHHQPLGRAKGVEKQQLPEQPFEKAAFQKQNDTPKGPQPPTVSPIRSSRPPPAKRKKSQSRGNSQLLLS
# Sequence of UniProt Q9H8H0 (Q9H8H0 whole entry, looked up): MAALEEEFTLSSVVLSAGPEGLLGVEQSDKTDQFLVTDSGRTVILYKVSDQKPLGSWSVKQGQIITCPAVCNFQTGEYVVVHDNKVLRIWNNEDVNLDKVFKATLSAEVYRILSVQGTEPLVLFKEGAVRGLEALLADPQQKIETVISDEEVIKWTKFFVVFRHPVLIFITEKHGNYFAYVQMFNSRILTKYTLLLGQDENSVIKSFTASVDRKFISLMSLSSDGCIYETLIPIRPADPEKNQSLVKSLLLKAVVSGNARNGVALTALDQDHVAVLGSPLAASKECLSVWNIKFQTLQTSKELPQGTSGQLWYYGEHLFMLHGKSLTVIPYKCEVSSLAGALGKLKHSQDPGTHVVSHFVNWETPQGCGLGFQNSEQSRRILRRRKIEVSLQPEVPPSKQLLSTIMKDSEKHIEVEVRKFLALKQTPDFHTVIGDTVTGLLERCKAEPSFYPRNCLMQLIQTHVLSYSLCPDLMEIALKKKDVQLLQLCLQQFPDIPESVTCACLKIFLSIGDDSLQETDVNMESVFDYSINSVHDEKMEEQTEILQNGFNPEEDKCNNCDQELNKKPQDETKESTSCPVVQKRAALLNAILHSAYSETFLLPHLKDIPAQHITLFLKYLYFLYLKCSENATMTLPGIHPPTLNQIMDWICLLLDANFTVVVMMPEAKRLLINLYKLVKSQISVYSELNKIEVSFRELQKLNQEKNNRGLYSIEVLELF
# Sequence of UniProt Q15003 (Q15003 whole entry, looked up): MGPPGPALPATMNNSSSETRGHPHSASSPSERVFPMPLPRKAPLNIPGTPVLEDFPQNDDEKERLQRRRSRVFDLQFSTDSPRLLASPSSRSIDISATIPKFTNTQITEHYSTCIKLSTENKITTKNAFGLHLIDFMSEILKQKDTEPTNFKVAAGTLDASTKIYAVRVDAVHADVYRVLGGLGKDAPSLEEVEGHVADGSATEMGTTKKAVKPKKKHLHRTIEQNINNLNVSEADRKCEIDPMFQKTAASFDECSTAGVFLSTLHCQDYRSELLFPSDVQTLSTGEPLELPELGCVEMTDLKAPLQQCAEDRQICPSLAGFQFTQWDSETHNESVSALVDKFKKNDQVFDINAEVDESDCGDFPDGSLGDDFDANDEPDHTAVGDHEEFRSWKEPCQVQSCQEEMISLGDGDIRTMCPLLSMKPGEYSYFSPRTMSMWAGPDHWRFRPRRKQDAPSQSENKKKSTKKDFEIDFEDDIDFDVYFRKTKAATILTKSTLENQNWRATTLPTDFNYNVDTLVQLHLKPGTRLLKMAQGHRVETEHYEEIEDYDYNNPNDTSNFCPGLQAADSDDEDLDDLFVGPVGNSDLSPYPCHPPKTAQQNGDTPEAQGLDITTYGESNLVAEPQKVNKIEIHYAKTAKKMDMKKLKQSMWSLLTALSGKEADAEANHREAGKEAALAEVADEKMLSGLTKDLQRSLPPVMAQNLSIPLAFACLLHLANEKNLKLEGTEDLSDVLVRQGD
# Sequence of UniProt Q9HBL8 (Q9HBL8 whole entry, looked up): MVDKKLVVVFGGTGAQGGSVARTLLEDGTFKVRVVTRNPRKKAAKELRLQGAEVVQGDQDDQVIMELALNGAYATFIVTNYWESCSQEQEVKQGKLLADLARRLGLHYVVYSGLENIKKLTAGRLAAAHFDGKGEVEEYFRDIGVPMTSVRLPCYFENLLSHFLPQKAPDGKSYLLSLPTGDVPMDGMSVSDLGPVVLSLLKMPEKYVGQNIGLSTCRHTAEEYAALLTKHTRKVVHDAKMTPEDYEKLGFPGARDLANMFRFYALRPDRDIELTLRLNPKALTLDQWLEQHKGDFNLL
# Sequence of UniProt Q96DE0 (Q96DE0 whole entry, looked up): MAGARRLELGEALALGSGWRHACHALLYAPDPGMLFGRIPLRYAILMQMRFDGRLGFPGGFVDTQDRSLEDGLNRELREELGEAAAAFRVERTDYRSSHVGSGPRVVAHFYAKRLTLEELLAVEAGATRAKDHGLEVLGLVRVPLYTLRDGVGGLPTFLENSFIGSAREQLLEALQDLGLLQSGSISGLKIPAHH
# Sequence of UniProt O75251 (O75251 whole entry, looked up): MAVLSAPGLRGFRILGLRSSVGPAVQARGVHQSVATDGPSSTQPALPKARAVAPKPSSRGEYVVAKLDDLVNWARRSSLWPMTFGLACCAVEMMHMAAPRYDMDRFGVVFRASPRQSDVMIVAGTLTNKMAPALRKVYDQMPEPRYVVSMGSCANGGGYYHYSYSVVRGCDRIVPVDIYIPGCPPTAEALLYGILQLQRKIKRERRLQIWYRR
# Sequence of UniProt Q9H1E3 (Q9H1E3 whole entry, looked up): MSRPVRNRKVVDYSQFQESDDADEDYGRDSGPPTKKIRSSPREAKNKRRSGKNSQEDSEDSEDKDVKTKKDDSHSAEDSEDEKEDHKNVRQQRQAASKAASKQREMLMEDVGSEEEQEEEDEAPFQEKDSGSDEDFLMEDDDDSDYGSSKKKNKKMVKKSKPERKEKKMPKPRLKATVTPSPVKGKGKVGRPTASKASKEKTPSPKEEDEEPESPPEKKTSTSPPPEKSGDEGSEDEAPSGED
Target,log2 fold change (IRAK-1-4 Inhibitor I),log2 fold change (ibrutinib),log2 fold change [1],log2 fold change (ralimetinib),log2 fold change [2],log2 fold change [3],log2 fold change [4],log2 fold change (pinometostat),log2 fold change [5],log2 fold change [6],log2 fold change [7],log2 fold change [8],log2 fold change [9],log2 fold change [10],log2 fold change (Nexturastat A),log2 fold change (vemurafenib),log2 fold change [11],log2 fold change [12],log2 fold change (givinostat),log2 fold change (barasertib)
NMRAL1 (UniProt Q9HBL8),0.058,0.874 (active),0.467,-0.016,-0.121,0,-0.007,0,-0.257,0.281,1.01 (active),0.029,0.025,-0.151,-0.138,0.003,-0.074,0.234,0.027,-0.021
NCAPH (UniProt Q15003),-0.124,-0.045,0.097,0.007,-0.094,-0.023,0.02,0.08,0.017,-0.006,0.02,-0.091,0.013,0.012,0.09,0.068,0.065,0.067,0.238,0.042
NOLC1 isoform 2 (UniProt Q14978),-0.057,-0.089,-0.305 (active),0.041,0.021,-0.015,-0.086,-0.011,-0.023,-1.4 (active),-0.074,-0.004,-0.082,-0.051,0.018,-0.088,-0.032,0.104,0.143,-0.033
NUCKS1 (UniProt Q9H1E3),0.094,-0.018,0.208,-0.054,0.018,0.138,-0.029,-0.061,0.021,-0.454 (active),-0.036,0.065,-0.014,0.044,-0.061,0.017,-0.061,-0.076,-0.004,0.008
PAK1 isoform 2 (UniProt Q13153),0.018,0.048,0.158,-0.066,-0.025,0,-0.046,-0.038,0.192,0.051,0.035,-0.072,0.114,0.003,-0.01,0.019,-0.036,-0.075,-0.054,-0.001
MRPL50 (UniProt Q8N5N7),-0.036,0.052,0.036,0.315,-0.001,-0.014,-0.203,-0.01,0.04,0.16,-0.09,-0.04,0.175,-0.031,0.208,0.034,0.244,-0.058,0.05,-0.057
MORC3 (UniProt Q14149),0.021,-0.047,0.023,-0.024,-0.122,-0.051,0.002,-0.026,-0.039,0.595 (active),-0.02,-0.06,-0.025,0.059,-0.296,0.095,0.032,0.11,-0.193,0.102
MRPS18B (UniProt Q9Y676),-0.026,0.103,-0.096,-0.022,-0.025,-0.043,0.137,-0.005,0.056,-0.068,-0.036,-0.165,-0.08,0.009,0.031,-0.074,0,-0.081,0.075,-0.017
MRPS25 (UniProt P82663),-0.059,0.12,-0.021,-0.007,0.074,-0.071,0.017,-0.018,-0.106,-0.091,0.033,-0.009,0.085,0.078,0.012,-0.089,0.078,-0.082,0.049,-0.02
NOL11 (UniProt Q9H8H0),0.036,0.031,0.002,-0.028,0.037,0.21,-0.017,-0.014,-0.002,0.304 (active),-0.023,0.029,0.004,0.013,-0.024,-0.026,0.003,-0.016,0.015,-0.021
NUDT16 (UniProt Q96DE0),0.049,0.03,0.022,-0.039,0.005,0.066,-0.001,-0.001,0.017,0.004,-0.031,-0.005,-0.008,-0.03,-0.003,0.163,0.019,-0.041,-0.006,0.028
NDUFS7 (UniProt O75251),0.045,-0.04,-0.016,-0.1,-0.1,-0.086,0.05,-0.03,-0.005,0.043,0.008,0.004,0.017,0.025,-0.019,-0.025,0.028,-0.039,0.113,0.016
MRPL47 (UniProt Q9HD33),-0.11,0.022,0.003,0.056,0.016,-0.001,0.071,0.181,0.047,-0.083,0.035,-0.045,-0.03,-0.078,0.139,-0.117,-0.097,0.073,0.052,-0.047
MRPS31 (UniProt Q92665),-0.057,0.014,-0.073,-0.005,-0.032,-0.086,0.057,0.034,0.026,-0.14,-0.015,-0.012,-0.041,-0.017,0.111,-0.041,0.054,-0.012,0.009,-0.007
NFATC2IP (UniProt Q8NCF5),-0.014,-0.036,-0.051,-0.003,-0.224,-0.161,-0.006,-0.032,0.069,-0.022,-0.029,-0.026,0.028,0.013,0.007,-0.01,0.014,0.015,0.088,0.124
NOP2 isoform 4 (UniProt P46087),-0.111,-0.278,0.308,0.205,0.163,0.241,0.194,0.325,-0.062,-0.474,-0.031,-0.062,-0.105,-0.264,0.2,-0.433,-0.051,0.172,0.178,-0.223
